Source: PubChem
HT1080NT lethal: kills 2HG-producing HT-1080-NT fibrosarcoma cells; HT-1080-NT fibrosarcoma viability, CellTiter-Glo ATP luminescence, 48 h; Potency, µM (titrated, usually from 46.1 µM), inactives show top-dose activity, negative = less viability, most hits filed as cytotoxic; 360,000 compounds, 1.6% hits; AID 686970;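 also: NT is the 2HG producing partner of a matched IDH1 knockdown line; potency is read from the fitted curve at half-maximal effect; 0% = DMSO-treated cells and -100% = media-only wells without cells; nearly all actives have a fitted effect of over 55% in size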
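Toxicity toward the 2HG-producing NT line was scored as %Activity, normalised to DMSO and no-cell wells, from CellTiter-Glo luminescence after 48 hours' treatment.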
HT1080 IDH1KD tx: toxicity to HT-1080 IDH1 knockdown cells (counter line); HT-1080 IDH1 knockdown viability, ATP luminescence, 48 h; Potency, µM (highest dose often 46.1 µM), for the others: top-dose activity, negative = toxicity, hits mostly cytotoxic; 360,000 compounds, 2% hits; AID 686971;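 also: potency is read from the fitted curve at half-maximal effect; 0% = DMSO wells and -100% = cell-free medium wells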
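HT-1080-IDH1KD cells (IDH1 knocked down), 750/well in RPMI with 5% FBS, treated with compound 48 h at 37 degrees C. Viability by CellTiter-Glo luminescence, normalised to DMSO and no-cell wells; concentration-response curves classed.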
DT40 TDP1 CPT: DT40-hTDP1 cell growth loss with CPT; Potency, µM (doses to about 46.2 µM), inactives show at the highest dose activity change, negative = growth inhibition, hits mostly inhibitors; chicken DT40 Tdp1-/-;hTDP1 cells + 20 nM CPT, ATP luminescence, 48 h; 420,000 compounds, 12% hits; also: potency is read from the fitted curve at half-maximal effect; nearly all actives have a fitted effect of over 55% in size
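Chicken DT40 Tdp1-/- cells complemented with human TDP1, 400 cells/well, exposed to compounds plus 20 nM camptothecin for at least 48 h at 37 C; viability read as ATP content by CellTiter-Glo luminescence.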
TDP1 cell noCPT: qHTS for Inhibitors of human tyrosyl-DNA phosphodiesterase 1 (TDP1): qHTS in cells in absence of CPT; DT40 Tdp1-/- hTDP1 cells, no CPT, ATP luminescence, 48 h; Potency, µM (titrated, usually from 46.2 µM), for inactives: at the highest dose activity change, negative = growth inhibition, hits mostly inhibitors; 420,000 compounds, 15% hits; AID 686978, 2013; also: potency is read from the fitted curve at half-maximal effect; nearly all actives have a fitted effect of over 55% in size
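Growth of hTDP1-complemented DT40 Tdp1-knockout cells is measured by ATP luminescence after at least 48 hr compound exposure at 37 °C, with DMSO substituting for the 20 nM CPT used in the parallel screen.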
IL-1B inflam inh: blocks inflammasome-driven IL-1 beta release; THP-1 LPS/ATP IL-1B secretion, AlphaLISA, 16 h; hits give low values; activity change, % at 57.5 µM; 360,000 compounds, 4.7% hits; in the data active = activity change below about -50%; inconclusive = mostly about -30% to -49%
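THP-1 cells pretreated 1 hr with compounds (up to 57.5 uM final), then stimulated with LPS (250 ng/mL final) plus ATP (1.25 mM final); secreted IL-1B measured by AlphaLISA after 16 hr, decreased signal indicating inhibition.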
Numbers without * were called inactive; i = inactive; ? = inconclusive; / = no result given; [ ] = remark or other dose. This is a sample that favours compounds with a hit; in the whole collection about 19% have one here. Unless noted, calls follow the shape of the dose curve; as a rule, active = well fitted curve in the direction sought with a large enough effect; inconclusive = small, poorly fitted or top-dose-only effect, or another doubt; inactive = no such curve, though single readings can be large; an effect the other way counts as inactive or inconclusive. Unless noted, % is scaled to controls: 0 for no effect and ±100 for the full control effect.

SMILES	HT1080NT lethal	HT1080 IDH1KD tx	DT40 TDP1 CPT	TDP1 cell noCPT	IL-1B inflam inh
Cc1cnc(-n2ncc(C(=O)NCCc3ccccn3)c2C)nc1-c1ccc(F)cc1	/	/	3%[9.04 µM]	?	/
COC(=O)CCCCCCCC(=O)Nc1nnc(C(F)(F)F)s1	24%	10%	0%	-13%	7
CCOC(=O)COc1ccc2c(C)c(CCN(CC)CC)c(=O)oc2c1	/	/	6%	-3%	/
CCCCCCCCCCCC[n+]1ccc(C)c2ccccc21	/	/	2µM*	2µM*	/
CCOC(=O)c1ccc2nc(Nc3nc4ccc(F)cc4s3)sc2c1	0%	0%	-22%	?	21
COc1ccccc1/C=N/NS(=O)(=O)c1ccccc1	2%	-9%	-19%	-29%	23
COc1ccc(Cn2cc(CN3CCc4onc(-c5ccc(Br)cc5)c4C3=O)nn2)cc1	?	?	16µM*	21µM*	0
CCN(CC)c1ccc(NC(=O)c2ccco2)c(C)c1	4%	-10%	?	?	-11
NS(=O)(=O)c1ccc(CCNC(=O)c2cnc(Cl)c(Cl)c2)cc1	13%	10%	-13%	-22%	11
COC(=O)c1ccc(C2c3[nH]c4ccccc4c3C[C@H]3C(=O)N(C4CCN(Cc5ccccc5)CC4)CC(=O)N23)cc1 (some centres undefined)	?	?	?	?	0
CCN(CC)S(=O)(=O)c1ccc(N2CCCCC2)c(C(=O)Nc2ccccc2N2CCOCC2)c1	15%	4%	10µM*	9.2µM*	-19
COc1ccc(C(=O)Nc2ccc(N3CCN(Cc4ccccc4)CC3)cc2)cc1	-1%	16%	-14%	-17%	24
CCCN1CCCc2cc(CN(CCCN3CCOCC3)C(=O)Nc3ccc(CC)cc3)ccc21	/	/	23µM*	21µM*	/
Cc1ccc(S(=O)(=O)N2C[C@H]3[C@H]4C(=O)N(c5ccccc5)C(=O)[C@H]4CC(=O)[C@H]3[C@@H]2c2ccccc2F)cc1	21%	9%	7%	1%	22
COc1ccc(C(=O)NC(=S)Nc2nc(C)cc(C)n2)cc1Br	?	28%	-12%	-26%	17
CCOC(=O)C1=CCN(S(=O)(=O)c2ccccc2C)C1c1ccccc1 (centres undefined)	-24%	-11%	29µM*	18µM*	16
COc1ccc(C(N)c2csc(Nc3ccc(C(F)(F)F)cn3)n2)cc1 (centres undefined)	?	?	?	18µM*	-8
COc1ccc(NC(=O)CSc2ccc(-c3sc(C)nc3C)nn2)cc1	-15%	-24%	-24%	?	i
CCc1ccc(CN2CCC(n3nccc3NC(=O)c3ccccc3C)CC2)cc1	2%	-23%	21µM*	?	-19
Cn1c(=O)c2nc(-c3ccccc3)c(-c3ccccc3)nc2n(C)c1=O	-6%	3%	?	21µM*	-1
Cc1ccc(S(=O)(=O)N2CCC(=O)N(C(COCc3ccc(C(F)(F)F)cc3)Cc3ccccc3)CC2)cc1 (centres undefined)	3%	-2%	9.2µM*	18µM*	-17
CC(=O)Nc1ccc2c(c1)OCCO2	7%	3%	10%	1%	8
C=CCC[C@@H](Cc1ccc(F)cc1)C(=O)OC[C@@H]1CCCN1C(=O)[C@@H](CC=C)CC(=O)N(CCO)Cc1ccccc1	?	?	16µM*	18µM*	-73*
CNC(=O)c1ccc(Nc2nnc(-c3ccc(C)c(S(=O)(=O)N4CCOCC4)c3)c3ccccc23)cc1	/	/	21µM*	7.3µM*	/
COc1ccc(NC(=O)c2cccc(OS(=O)(=O)N(C)C)c2)cc1	-13%	-13%	18µM*	5.2µM*	-12
SMILES	HT1080NT lethal	HT1080 IDH1KD tx	DT40 TDP1 CPT	TDP1 cell noCPT	IL-1B inflam inh
CCC(=O)Nc1nnc(SCC(=O)c2ccc3c(c2)Cc2ccccc2-3)s1	-1%	-38%[9.24 µM]	?	-29%	10
CCCOc1cccc(C(=O)Nc2cccc3cccnc23)c1	/	/	23µM*	?	/
Cc1ccc(C(=O)CSc2nnc(CNc3nc(-c4ccccc4)cs3)n2C)cc1	-26%	-22%	?	?	-10
Cc1cc2c(cc1C)N[C@]1(C[C@H]3CCCC(=O)N4CC[C@@H](C1)[C@@H]34)C(=NC(C)(C)CC(C)(C)C)N2	-15%	-11%	18µM*	11µM*	41
CCOCN(C(=O)CSc1nc2ccccc2[nH]1)c1c(C)cccc1CC	/	/	15µM*	23µM*	/
O=S(=O)(c1cccc(C(F)(F)F)c1)N1CCCC1c1cccnc1 (centres undefined)	0%	0%	-3%	?	/
O=C(NC1=NCCS1)c1cc(-c2ccc(F)cc2)nc2ccccc12	0%	-2%	?	?	-73*
CC1CCCN(S(=O)(=O)c2ccc(C(=O)Nc3nnc(C4CC4)o3)cc2)C1 (centres undefined)	-22%	?	18µM*	?	83
O=C(Nc1ccc(Cl)cc1F)c1cc(S(=O)(=O)NC2CCCCCC2)ccc1F	/	/	21µM*	?	/
CC(Oc1ccc(Cl)cc1Cl)C(=O)N/N=C1\CCCc2ccccc21 (centres undefined)	11%	6%	?	26µM*	15
O=C(O)/C=C/c1ccccc1Oc1ccc(Cl)cc1Cl	-9%	-4%	9%	-10%	3
COc1ccc(NC(=O)CN(C)S(=O)(=O)c2ccc(C(=O)N3CCOCC3)s2)cc1	/	/	?	-22%	/
O=C(Cn1cnc2c(nnn2Cc2ccc(Cl)cc2)c1=O)N1CCN(c2ccccc2)CC1	-7%	-20%	18µM*	21µM*	-10
NS(=O)(=O)c1ccc(NC(=O)COC(=O)c2ccc([N+](=O)[O-])s2)cc1	-2%	2%	-23%	16%	58
CCNC(=S)NCc1ccc(OC)c(OC)c1	10%	17%	17%	7%	11
Nc1cc2c(cc1Cl)-c1ccc(Cl)cc1C2	-9%	-21%	-7%	?	-20
Cc1nn(-c2ccccc2)c2nc(N)c(C#N)c(-c3ccc(O)c(O)c3)c12	?	?	?	?	-7
C/C(=N\NC(=O)C1CC1)c1ccc(C)c(C)c1	-12%	-7%	6%	3%	-6
CCc1cccc(CC)c1NC(=O)C1CN(S(=O)(=O)c2ccccc2)CCN1S(=O)(=O)c1ccccc1 (centres undefined)	6%	17%	?	?	-25
O=S(=O)(Nc1cc(C(F)(F)F)ccc1N1CCOCC1)c1ccc2ccccc2c1	?	?	16µM*	?	?
CC(C)CC(=O)Nc1cc(-c2ccccc2F)nn1-c1ccccc1	/	/	26µM*	12µM*	/
Cc1cc(C)nc(SCC(=O)N/N=C/C=C/c2ccccc2)n1	-4%	-4%	?	?	-3
Cc1ccc(C)c(S(=O)(=O)N2CCN(C(=O)CCc3nc4ccccc4c(=O)[nH]3)CC2)c1	-13%	-13%	21µM*	21µM*	19
Cn1c(=O)c2c(SCC(=O)Nc3ccc4c(c3)OCCO4)nc(CC(C)(C)C)nc2n(C)c1=O	-1%	1%	26µM*	?	7
